S-ASM inh = Inhibitors of Secretory Acid Sphingomyelinase (S-ASM): qHTS; placental ASM, HMU-PC fluorogenic substrate, 60 min; Sphingomyelin phosphodiesterase (Homo sapiens), P17405; 340,000 compounds, 0.006% hits; Potency, µM (highest dose often 57.5 µM), most hits filed as inhibitors
Target sequence (P17405 47-631 limits assumed): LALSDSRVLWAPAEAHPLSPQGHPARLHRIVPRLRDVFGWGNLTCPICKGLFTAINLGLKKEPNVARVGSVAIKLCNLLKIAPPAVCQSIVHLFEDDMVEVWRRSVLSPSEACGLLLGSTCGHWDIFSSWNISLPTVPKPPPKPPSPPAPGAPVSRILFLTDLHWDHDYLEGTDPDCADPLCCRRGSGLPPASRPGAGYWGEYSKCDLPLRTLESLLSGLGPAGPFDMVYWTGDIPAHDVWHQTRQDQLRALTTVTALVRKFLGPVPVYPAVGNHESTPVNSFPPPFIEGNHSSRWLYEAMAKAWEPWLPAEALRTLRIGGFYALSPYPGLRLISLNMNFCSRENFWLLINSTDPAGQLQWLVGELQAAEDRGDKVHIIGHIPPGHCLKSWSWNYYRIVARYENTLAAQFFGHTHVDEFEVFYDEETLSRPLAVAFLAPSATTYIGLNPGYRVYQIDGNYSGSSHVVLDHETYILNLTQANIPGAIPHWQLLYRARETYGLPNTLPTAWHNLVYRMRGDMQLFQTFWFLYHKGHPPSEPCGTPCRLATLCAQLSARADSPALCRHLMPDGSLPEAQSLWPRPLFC
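HMU-PC0 cleavage (9 uM final) by human placental ASM, 60 min at 37 °C following 10 min compound exposure at RT; stopped at pH 10, fluorescence Ex 386/Em 447 nm.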
TDP1 cell CPT = qHTS for Inhibitors of human tyrosyl-DNA phosphodiesterase 1 (TDP1): qHTS in cells in presence of CPT. chicken DT40 Tdp1-/-;hTDP1 cells + 20 nM CPT, ATP luminescence, 48 h. Potency, µM (top dose mostly 46.2 µM), hits mostly inhibitors. 420,000 compounds, 12% hits; also: nearly all actives have a fitted effect of over 55% in size
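Cell growth measured by CellTiter-Glo luminescence after a minimum 48 h, 37 C compound exposure with 20 nM CPT in Tdp1-knockout DT40 cells stably expressing hTDP1, seeded 400/well; qHTS titration format.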
DT40 TDP1 no CPT = qHTS for Inhibitors of human tyrosyl-DNA phosphodiesterase 1 (TDP1): qHTS in cells in absence of CPT; DT40 Tdp1-/- hTDP1 cells, no CPT, ATP luminescence, 48 h; Potency, µM (highest dose often 46.2 µM), hits mostly inhibitors; 420,000 compounds, 15% hits; AID 686978, 2013; also: nearly all actives have a fitted effect of over 55% in size
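Growth of hTDP1-complemented DT40 Tdp1-knockout cells is measured by ATP luminescence after at least 48 hr compound exposure at 37 °C, with DMSO substituting for the 20 nM CPT used in the parallel screen.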
TGFb SMAD3 inh = qHTS for Inhibitors of TGF-b. Potency, µM (doses to about 46.1 µM), most hits filed as inhibitors. HepG2 CAGA-GFP TGF-b/SMAD3 reporter, GFP fluorescence, 18 h; TGF-beta stimulated, 500 pg/mL final. 410,000 compounds, 1.2% hits; also: nearly all actives have a fitted effect of over 65% in size
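Inhibition of TGF-beta-driven CAGA-GFP reporter expression in HEPG2 cells is measured by cellular GFP fluorescence after 18 h stimulation with 500 pg/mL recombinant TGF-beta in 1% FBS medium at 37 degrees C.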
IL1B secr inh = qHTS for Inhibitors of Inflammasome Signaling: IL-1-beta AlphaLISA Primary Screen | THP-1 LPS/ATP IL-1B secretion, AlphaLISA, 16 h; hits give low values | activity change, % at 57.5 µM | 360,000 compounds, 4.7% hits | AID 743279, 2014; in the data active = activity change below about -50%; inconclusive = mostly about -30% to -49%
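Secreted IL-1B measured by AlphaLISA bead assay after 16 h compound exposure of THP-1 cells; compounds (final up to 57.5 uM) added 1 h before LPS (250 ng/mL) and ATP (1.25 mM) stimulation; lower signal means less secretion.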
HepG2 tox = qHTS for Inhibitors of TGF-b: Cytotox Counterscreen. HepG2 CAGA-GFP viability, ATP luminescence, 18 h. Potency, µM (highest dose often 46.1 µM), usual class: cytotoxic. 410,000 compounds, 0.76% hits. AID 588856, 2011
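HepG2 CAGA-GFP cells (1000/well, DMEM with 1% FBS) received compound, then TGF-beta at 500 pg/mL final, and were incubated 18 hours at 37 degrees C. Viability was read by CellTiter-Glo luminescence. Media-only wells were set as complete cell-killing and DMSO as no toxicity.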
A number is an active result; [ ] = remark or other dose. The list is not random: actives were taken first. Their share in the collection is about 19%. Unless noted, calls follow the shape of the dose curve; as a rule, active = well fitted curve in the direction sought with a large enough effect; inconclusive = small, poorly fitted or top-dose-only effect, or another doubt; inactive = no such curve, though single readings can be large; an effect the other way counts as inactive or inconclusive.

For CC(CC(=O)O)CC(=O)Nc1cc([N+](=O)[O-])ccc1O (centres undefined) the results were S-ASM inh inactive, TDP1 cell CPT inactive, DT40 TDP1 no CPT inactive, TGFb SMAD3 inh inactive, IL1B secr inh inactive and HepG2 tox inactive.
For Cc1ccc(-c2nnc(Nc3ccc(CC(N)=O)cc3)c3ccccc23)cc1S(=O)(=O)NCC1CCCO1 (centres undefined) the results were S-ASM inh inactive, TDP1 cell CPT inactive, DT40 TDP1 no CPT inactive, TGFb SMAD3 inh inactive, IL1B secr inh inconclusive and HepG2 tox inactive.
Screening Cc1cc(OCC(=O)Nc2ccccc2C)no1 returned S-ASM inh inactive, TDP1 cell CPT inactive, DT40 TDP1 no CPT inactive, TGFb SMAD3 inh inactive, IL1B secr inh inactive and HepG2 tox inactive.
Oc1ccc(/C=N/N2CCCCC2)c(O)c1O was read as S-ASM inh inactive, TDP1 cell CPT 5.8µM, DT40 TDP1 no CPT 10.3µM, TGFb SMAD3 inh inactive, IL1B secr inh inactive and HepG2 tox inactive.
For OC(COc1ccc(Br)cc1)CN1CCOCC1 (centres undefined) the results were S-ASM inh inactive, TDP1 cell CPT inactive, DT40 TDP1 no CPT inactive, TGFb SMAD3 inh inactive, IL1B secr inh inactive and HepG2 tox 2.82µM.
For COc1cccc(-c2cc(=O)c3cc(NC(=O)c4ccc(N(C)C)cc4)ccc3[nH]2)c1 the results were S-ASM inh inactive, TDP1 cell CPT 0.92µM, DT40 TDP1 no CPT 1µM, TGFb SMAD3 inh inconclusive, IL1B secr inh inactive and HepG2 tox inactive.
Screening Cc1ccc(C)c(OCc2cc(C(=O)N3CC[C@H](O)C3)no2)c1 returned S-ASM inh inactive, TDP1 cell CPT inactive, DT40 TDP1 no CPT inactive, TGFb SMAD3 inh inactive, IL1B secr inh inactive and HepG2 tox inactive.
For CCN(C(=O)c1ccc2c(Cl)c3c(nc2c1)CCC3)c1ccc(C)c(C)c1 the results were S-ASM inh inactive, TDP1 cell CPT 21µM, DT40 TDP1 no CPT 21µM, TGFb SMAD3 inh inconclusive, IL1B secr inh -81 and HepG2 tox inactive.
For CCc1ccc(C2c3[nH]c4ccccc4c3CCN2C(=O)c2cc(C)nn2C)cc1 (centres undefined) the results were S-ASM inh inconclusive, TDP1 cell CPT inconclusive, DT40 TDP1 no CPT inconclusive, TGFb SMAD3 inh inconclusive, IL1B secr inh inactive and HepG2 tox inactive.
For Cc1ccccc1CN1C(=O)CSCC1(C)C(=O)Nc1ccc2c(c1)OCCO2 (centres undefined) the results were TDP1 cell CPT inconclusive, DT40 TDP1 no CPT inconclusive and IL1B secr inh inactive.
For CCN(c1ccccc1)S(=O)(=O)c1ccc(Cl)c(C(=O)Nc2ccncc2)c1 the results were TDP1 cell CPT inconclusive, DT40 TDP1 no CPT 12µM, TGFb SMAD3 inh inactive, IL1B secr inh inactive and HepG2 tox inactive.
Cc1ccc(C2NC(=O)CCC2[N+](=O)[O-])cc1 (centres undefined) was read as S-ASM inh inactive, TDP1 cell CPT 18µM, DT40 TDP1 no CPT inconclusive, TGFb SMAD3 inh inactive, IL1B secr inh inactive and HepG2 tox inactive.
`CCCc1oc2ccc(NS(=O)(=O)c3ccc(OC)cc3)cc2c1C(=O)OCC` gave TDP1 cell CPT 1.8µM, DT40 TDP1 no CPT 1.2µM, TGFb SMAD3 inh 10µM and HepG2 tox inactive.
`CC1CC1C(=O)OCC(=O)NNC(=O)COc1ccc(Br)cc1` (centres undefined) gave S-ASM inh inactive, TDP1 cell CPT inactive, DT40 TDP1 no CPT inactive, TGFb SMAD3 inh inactive, IL1B secr inh inactive and HepG2 tox inactive.
Cc1c(N2C(=O)c3cccc4cccc(c34)C2=O)c(=O)n(-c2ccccc2)n1C was read as S-ASM inh inactive, TDP1 cell CPT inactive, DT40 TDP1 no CPT inactive, TGFb SMAD3 inh inactive, IL1B secr inh inactive and HepG2 tox inactive.
Screening CCOC(=O)c1oc2ccccc2c1CN1CCN(c2ccccc2)CC1 returned S-ASM inh inactive, TDP1 cell CPT inconclusive, DT40 TDP1 no CPT 18.4µM, TGFb SMAD3 inh inactive, IL1B secr inh inactive and HepG2 tox inactive.
For CC1CCN(CCCNC(=O)CCCNC(=O)Cn2cnc3sc4c(c3c2=O)CCCC4)CC1 the results were S-ASM inh inactive, TDP1 cell CPT inactive, DT40 TDP1 no CPT inactive, TGFb SMAD3 inh inactive, IL1B secr inh -100.6 and HepG2 tox inactive.
`CC(=O)NCCc1ccc(S(=O)(=O)Nc2ccc(NC(=O)c3ccc(F)cc3)cc2)cc1` gave S-ASM inh inactive, TDP1 cell CPT inactive, DT40 TDP1 no CPT inactive, TGFb SMAD3 inh inactive, IL1B secr inh inactive and HepG2 tox inactive.
`COc1cc(NC(=O)c2cccc(C)c2)c(OC)cc1NC(=O)CN1CCOCC1` gave S-ASM inh inactive, TDP1 cell CPT inconclusive, DT40 TDP1 no CPT 18µM, TGFb SMAD3 inh inactive, IL1B secr inh inconclusive and HepG2 tox inactive.
`O=C(/C=C/c1cccc([N+](=O)[O-])c1)c1ccc2c(c1)OCCO2` gave S-ASM inh inactive, TDP1 cell CPT inconclusive, DT40 TDP1 no CPT 18.4µM, TGFb SMAD3 inh inconclusive, IL1B secr inh inactive and HepG2 tox inactive.
For CCOC(=O)c1ccc2c(c1)nc(SCc1cn3ccsc3n1)n2CC the results were S-ASM inh inactive, TDP1 cell CPT inconclusive, DT40 TDP1 no CPT 16µM, TGFb SMAD3 inh inconclusive, IL1B secr inh inconclusive and HepG2 tox inactive.
For Cc1ccc(Cl)cc1N1CCN(C(=O)c2cc3c(=O)n(C)c4ccccc4c3s2)CC1 the results were TDP1 cell CPT inactive, DT40 TDP1 no CPT inactive, TGFb SMAD3 inh inactive and HepG2 tox inactive.
For COc1ccccc1C(=O)N1CCCC(c2nc(SCCN3CCOCC3)ncc2C)C1 (centres undefined) the results were TDP1 cell CPT inactive[9.04 µM] and DT40 TDP1 no CPT inconclusive.
`CCCCn1nc2cc(C(=O)NCC34CC5CC(CC(C5)C3)C4)ccc2c1OC` gave S-ASM inh inactive, TDP1 cell CPT 18.4µM, DT40 TDP1 no CPT inconclusive, TGFb SMAD3 inh inactive, IL1B secr inh inactive and HepG2 tox inactive.
For O=C(NCCc1c[nH]c2ccccc12)C(=O)NCC1OCCN1S(=O)(=O)c1cc(F)ccc1F (centres undefined) the results were S-ASM inh inactive, TDP1 cell CPT inconclusive, DT40 TDP1 no CPT inconclusive, TGFb SMAD3 inh inconclusive, IL1B secr inh inactive and HepG2 tox inactive.

Source: PubChem BioAssay (National Center for Advancing Translational Sciences (NCATS))
